The values below come from paper PMC7862700, “An all-to-all approach to the identification of sequence-specific readers for epigenetic DNA modifications on cytosine”.

What all share (assay): DAPPL (digital affinity profiling via proximity ligation, sequencing); 10 mM Tris-HCl pH 7.5, 50 mM NaCl, 1 mM DTT, 4% glycerol, room temperature, 30 min; GST-TFs on glutathione beads, 16-mer random dsDNA library, 0.1% formaldehyde crosslink after washing; high values mean tight binding
For test [1], the target named is T1, FLI1 (Homo sapiens, UniProt Q01543 1-452).
T1 sequence: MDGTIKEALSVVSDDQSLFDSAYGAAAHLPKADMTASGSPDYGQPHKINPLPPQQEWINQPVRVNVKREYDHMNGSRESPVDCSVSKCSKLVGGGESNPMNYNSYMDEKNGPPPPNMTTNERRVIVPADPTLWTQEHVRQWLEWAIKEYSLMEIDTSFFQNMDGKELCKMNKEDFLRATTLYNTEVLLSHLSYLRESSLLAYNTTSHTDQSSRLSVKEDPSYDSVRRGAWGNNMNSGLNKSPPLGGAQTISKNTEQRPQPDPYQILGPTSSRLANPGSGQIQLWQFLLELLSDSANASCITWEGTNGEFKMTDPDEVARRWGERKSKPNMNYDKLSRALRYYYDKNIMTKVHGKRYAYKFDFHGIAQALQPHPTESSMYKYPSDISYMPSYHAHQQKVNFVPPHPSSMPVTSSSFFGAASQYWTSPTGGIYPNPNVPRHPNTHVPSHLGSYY
As to conditions: protein: recombinant; tags: N-terminal GST; dsDNA, one strand shown. In a few lines: (§1)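 Human transcription factors were made in yeast as GST fusions, captured on glutathione beads and barcoded with DNA. With a tag-only sample included, the pool was incubated with 200 nmole of a random double-stranded 16-mer DNA library in Tris/NaCl/DTT/glycerol buffer at room temperature for 30 min, then crosslinked with 0.1% formaldehyde after washing, ligated by proximity, amplified and sequenced. For binding signal, each hexamer's read frequency for a factor is divided by its frequency for the tag-only sample.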

The target of test [2] is T2, ELK1 (Homo sapiens, UniProt P19419 1-428).
T2 sequence: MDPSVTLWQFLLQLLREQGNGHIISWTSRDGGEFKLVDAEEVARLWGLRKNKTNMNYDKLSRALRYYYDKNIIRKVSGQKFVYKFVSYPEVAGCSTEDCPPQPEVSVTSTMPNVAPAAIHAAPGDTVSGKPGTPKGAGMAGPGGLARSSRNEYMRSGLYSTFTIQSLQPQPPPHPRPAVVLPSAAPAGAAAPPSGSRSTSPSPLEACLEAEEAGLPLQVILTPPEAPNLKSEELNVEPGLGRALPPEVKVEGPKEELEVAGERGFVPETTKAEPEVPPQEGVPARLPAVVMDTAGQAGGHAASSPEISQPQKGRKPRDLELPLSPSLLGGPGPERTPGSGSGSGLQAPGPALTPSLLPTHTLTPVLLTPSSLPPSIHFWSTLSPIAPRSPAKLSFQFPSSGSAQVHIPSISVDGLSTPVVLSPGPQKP
To be noted: protein: recombinant; tags: N-terminal GST; dsDNA, one strand shown. In a few lines:
as §1

Test [3] addresses T3, GABPA (Homo sapiens, UniProt Q06546 1-454).
T3 sequence: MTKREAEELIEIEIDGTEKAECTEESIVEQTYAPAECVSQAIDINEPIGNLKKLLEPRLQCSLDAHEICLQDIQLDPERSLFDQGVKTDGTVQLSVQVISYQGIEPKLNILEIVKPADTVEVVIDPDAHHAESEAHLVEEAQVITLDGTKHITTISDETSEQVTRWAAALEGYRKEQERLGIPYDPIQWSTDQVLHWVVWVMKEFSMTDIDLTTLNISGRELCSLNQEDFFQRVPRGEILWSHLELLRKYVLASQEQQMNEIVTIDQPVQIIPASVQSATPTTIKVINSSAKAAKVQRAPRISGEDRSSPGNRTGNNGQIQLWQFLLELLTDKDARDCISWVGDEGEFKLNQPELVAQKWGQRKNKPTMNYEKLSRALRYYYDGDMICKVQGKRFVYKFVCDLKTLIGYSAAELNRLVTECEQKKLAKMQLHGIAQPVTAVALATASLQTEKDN
To be noted: protein: recombinant; tags: N-terminal GST; dsDNA, one strand shown. In a few lines:
as §1

Test [4] concerns the target T4, ERG (Homo sapiens, UniProt P11308 1-479).
T4 sequence: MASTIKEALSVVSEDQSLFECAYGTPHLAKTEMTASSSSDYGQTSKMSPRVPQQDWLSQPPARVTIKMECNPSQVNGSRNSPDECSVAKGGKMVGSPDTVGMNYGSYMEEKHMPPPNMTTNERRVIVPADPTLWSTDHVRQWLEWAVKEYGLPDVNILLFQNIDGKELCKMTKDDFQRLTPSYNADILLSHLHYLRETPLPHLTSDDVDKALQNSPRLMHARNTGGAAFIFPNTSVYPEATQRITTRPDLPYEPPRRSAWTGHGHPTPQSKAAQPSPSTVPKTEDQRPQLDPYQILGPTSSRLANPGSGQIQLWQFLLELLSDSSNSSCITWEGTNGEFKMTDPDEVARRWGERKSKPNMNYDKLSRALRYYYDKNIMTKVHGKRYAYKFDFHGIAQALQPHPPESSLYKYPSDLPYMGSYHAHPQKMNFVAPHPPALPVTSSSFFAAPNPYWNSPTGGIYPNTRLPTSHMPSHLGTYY
To be noted: protein: recombinant; tags: N-terminal GST; dsDNA, one strand shown. In a few lines: as §1

The target in test [5] is ELF1 (Homo sapiens, UniProt P32519 1-619). As to conditions: protein: recombinant; tags: N-terminal GST; dsDNA, one strand shown. Put shortly: as §1
For test [6], the target named is T5, EHF (Homo sapiens, UniProt Q9NZC4 1-300).
T5 sequence: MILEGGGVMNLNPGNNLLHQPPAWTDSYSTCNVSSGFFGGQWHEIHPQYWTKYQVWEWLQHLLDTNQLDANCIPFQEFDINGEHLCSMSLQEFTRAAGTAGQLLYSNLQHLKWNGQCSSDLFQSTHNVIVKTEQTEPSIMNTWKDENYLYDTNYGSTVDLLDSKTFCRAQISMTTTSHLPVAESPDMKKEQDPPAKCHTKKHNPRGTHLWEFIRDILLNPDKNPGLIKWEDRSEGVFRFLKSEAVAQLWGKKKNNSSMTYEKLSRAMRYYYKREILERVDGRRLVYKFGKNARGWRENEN
To be noted: protein: recombinant; tags: N-terminal GST; dsDNA, one strand shown. Put shortly:
as §1

Test [7] concerns the target SPI1 (Homo sapiens, UniProt P17947 1-270). To be noted: protein: recombinant; tags: N-terminal GST; dsDNA, one strand shown. In a few lines:
as §1

Test [8] addresses SPIB (Homo sapiens, UniProt Q01892 1-262). As to conditions: protein: recombinant; tags: N-terminal GST; dsDNA, one strand shown. In a few lines:
as §1

Test [9] has as its target T6, ELK3 (Homo sapiens, UniProt P41970 1-407).
T6 sequence: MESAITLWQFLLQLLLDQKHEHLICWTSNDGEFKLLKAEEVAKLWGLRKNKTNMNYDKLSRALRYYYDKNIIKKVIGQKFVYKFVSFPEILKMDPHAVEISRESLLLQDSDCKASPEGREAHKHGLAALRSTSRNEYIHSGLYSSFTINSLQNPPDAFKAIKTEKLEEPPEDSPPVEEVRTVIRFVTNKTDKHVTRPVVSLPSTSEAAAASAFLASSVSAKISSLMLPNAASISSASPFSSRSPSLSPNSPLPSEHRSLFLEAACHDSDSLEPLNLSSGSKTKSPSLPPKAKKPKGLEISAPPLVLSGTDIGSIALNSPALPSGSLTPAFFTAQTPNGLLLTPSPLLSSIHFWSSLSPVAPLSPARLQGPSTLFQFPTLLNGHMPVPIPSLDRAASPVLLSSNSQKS
As to conditions: protein: recombinant; tags: N-terminal GST; dsDNA, one strand shown. Put shortly:
as §1

Test [10] has as its target T7, FEV (Homo sapiens, UniProt Q99581 1-238).
T7 sequence: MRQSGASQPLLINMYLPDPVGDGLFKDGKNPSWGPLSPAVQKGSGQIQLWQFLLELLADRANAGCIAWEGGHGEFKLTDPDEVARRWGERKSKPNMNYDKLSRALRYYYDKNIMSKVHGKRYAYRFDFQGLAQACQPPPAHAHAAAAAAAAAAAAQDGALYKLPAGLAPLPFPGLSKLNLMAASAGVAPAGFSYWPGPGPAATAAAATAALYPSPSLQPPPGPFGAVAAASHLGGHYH
As to conditions: protein: recombinant; tags: N-terminal GST; dsDNA, one strand shown. Put shortly: as §1

Test [11] concerns the target ETV5 (Homo sapiens, UniProt P41161 1-510). As to conditions: protein: recombinant; tags: N-terminal GST; dsDNA, one strand shown. In a few lines:
as §1

In test [12] the target is HSF1 (Homo sapiens, UniProt Q00613 1-529). To be noted: protein: recombinant; tags: N-terminal GST; chain copies: 3; dsDNA, one strand shown. In a few lines: as §1
Test [13] deals with T8, SPIC (Homo sapiens, UniProt Q8N5J4 1-248).
T8 sequence: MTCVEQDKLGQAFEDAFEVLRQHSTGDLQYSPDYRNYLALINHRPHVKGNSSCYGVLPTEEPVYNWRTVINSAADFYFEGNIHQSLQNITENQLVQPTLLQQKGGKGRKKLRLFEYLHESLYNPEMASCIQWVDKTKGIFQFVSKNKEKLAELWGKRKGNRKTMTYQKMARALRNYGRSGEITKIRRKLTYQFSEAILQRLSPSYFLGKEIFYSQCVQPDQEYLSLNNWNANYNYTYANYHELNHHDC
As to conditions: protein: recombinant; tags: N-terminal GST; dsDNA, one strand shown. In a few lines: as §1

Test [14] has as its target ELF4 (Homo sapiens, UniProt Q99607 1-663). To be noted: protein: recombinant; tags: N-terminal GST; dsDNA, one strand shown. Put shortly:
as §1

In test [15] the target is T9, ELK4 (Homo sapiens, UniProt P28324-2 1-405).
T9 sequence: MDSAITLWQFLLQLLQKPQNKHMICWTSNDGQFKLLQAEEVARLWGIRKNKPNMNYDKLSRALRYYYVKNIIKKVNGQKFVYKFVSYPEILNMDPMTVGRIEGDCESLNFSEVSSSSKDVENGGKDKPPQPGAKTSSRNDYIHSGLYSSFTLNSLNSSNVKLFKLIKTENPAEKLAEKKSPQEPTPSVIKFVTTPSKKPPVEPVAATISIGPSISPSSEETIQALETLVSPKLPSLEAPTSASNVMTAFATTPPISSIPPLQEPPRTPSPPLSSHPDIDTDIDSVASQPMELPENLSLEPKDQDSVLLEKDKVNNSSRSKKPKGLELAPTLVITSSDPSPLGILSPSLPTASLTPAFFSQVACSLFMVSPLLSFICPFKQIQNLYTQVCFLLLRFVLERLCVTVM
As to conditions: protein: recombinant; tags: N-terminal GST; dsDNA, one strand shown. In a few lines:
as §1

Test [16] has as its target T10, ETV2 (Homo sapiens, UniProt O00321 1-342).
T10 sequence: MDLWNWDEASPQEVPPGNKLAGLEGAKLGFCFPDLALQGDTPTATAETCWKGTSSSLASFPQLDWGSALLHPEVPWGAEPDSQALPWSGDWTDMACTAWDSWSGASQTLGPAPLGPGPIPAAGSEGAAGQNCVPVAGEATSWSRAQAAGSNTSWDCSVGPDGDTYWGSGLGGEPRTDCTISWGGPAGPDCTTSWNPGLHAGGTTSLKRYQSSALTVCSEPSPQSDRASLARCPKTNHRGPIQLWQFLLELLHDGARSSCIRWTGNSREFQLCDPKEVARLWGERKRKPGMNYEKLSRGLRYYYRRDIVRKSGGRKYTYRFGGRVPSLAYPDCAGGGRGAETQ
To be noted: protein: recombinant; tags: N-terminal GST; dsDNA, one strand shown. Put shortly: as §1

Test [17] addresses T11, ELF3 (Homo sapiens, UniProt P78545 1-371).
T11 sequence: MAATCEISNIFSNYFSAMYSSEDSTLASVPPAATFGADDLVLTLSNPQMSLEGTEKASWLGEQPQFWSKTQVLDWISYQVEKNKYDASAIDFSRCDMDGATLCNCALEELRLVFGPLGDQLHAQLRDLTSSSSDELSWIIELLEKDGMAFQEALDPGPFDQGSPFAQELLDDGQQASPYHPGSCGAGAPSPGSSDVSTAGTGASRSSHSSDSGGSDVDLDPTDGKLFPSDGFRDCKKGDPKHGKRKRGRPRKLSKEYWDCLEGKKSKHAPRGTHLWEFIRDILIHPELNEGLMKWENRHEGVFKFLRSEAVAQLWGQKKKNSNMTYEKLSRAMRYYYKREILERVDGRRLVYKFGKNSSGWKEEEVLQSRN
To be noted: protein: recombinant; tags: N-terminal GST; dsDNA, one strand shown. Put shortly:
as §1

The target of test [18] is CRX (Homo sapiens, UniProt O43186 1-299). As to conditions: protein: recombinant; tags: N-terminal GST; dsDNA, one strand shown. In a few lines: as §1
The target of test [19] is ETV1 (Homo sapiens, UniProt P50549 1-477). As to conditions: protein: recombinant; tags: N-terminal GST; dsDNA, one strand shown. In a few lines:
as §1

Chain of CRX (O43186 whole entry): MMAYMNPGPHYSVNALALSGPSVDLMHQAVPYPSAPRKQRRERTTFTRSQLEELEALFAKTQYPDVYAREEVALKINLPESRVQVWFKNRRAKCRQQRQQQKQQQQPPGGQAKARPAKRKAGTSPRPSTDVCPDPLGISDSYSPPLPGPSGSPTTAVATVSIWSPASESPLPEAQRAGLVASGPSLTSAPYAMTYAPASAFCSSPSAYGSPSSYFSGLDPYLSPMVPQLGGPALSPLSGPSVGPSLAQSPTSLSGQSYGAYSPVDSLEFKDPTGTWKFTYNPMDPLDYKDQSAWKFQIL
Chain of ELF1 (P32519 whole entry): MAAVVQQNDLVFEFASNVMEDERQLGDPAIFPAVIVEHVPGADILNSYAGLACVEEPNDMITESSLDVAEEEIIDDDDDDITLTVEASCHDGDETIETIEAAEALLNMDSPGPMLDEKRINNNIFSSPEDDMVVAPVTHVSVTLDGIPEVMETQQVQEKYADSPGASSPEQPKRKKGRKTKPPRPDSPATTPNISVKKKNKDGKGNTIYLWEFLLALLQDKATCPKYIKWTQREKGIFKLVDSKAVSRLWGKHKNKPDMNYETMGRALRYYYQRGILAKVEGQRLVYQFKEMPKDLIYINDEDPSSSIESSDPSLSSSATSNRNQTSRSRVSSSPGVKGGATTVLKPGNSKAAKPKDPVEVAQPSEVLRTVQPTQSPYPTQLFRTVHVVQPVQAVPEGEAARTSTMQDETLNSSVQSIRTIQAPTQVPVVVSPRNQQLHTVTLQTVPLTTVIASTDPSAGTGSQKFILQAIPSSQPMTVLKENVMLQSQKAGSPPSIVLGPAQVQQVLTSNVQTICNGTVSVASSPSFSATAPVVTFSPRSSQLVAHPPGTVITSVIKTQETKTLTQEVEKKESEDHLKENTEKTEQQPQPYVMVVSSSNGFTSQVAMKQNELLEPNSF
Chain of ETV1 (P50549 whole entry): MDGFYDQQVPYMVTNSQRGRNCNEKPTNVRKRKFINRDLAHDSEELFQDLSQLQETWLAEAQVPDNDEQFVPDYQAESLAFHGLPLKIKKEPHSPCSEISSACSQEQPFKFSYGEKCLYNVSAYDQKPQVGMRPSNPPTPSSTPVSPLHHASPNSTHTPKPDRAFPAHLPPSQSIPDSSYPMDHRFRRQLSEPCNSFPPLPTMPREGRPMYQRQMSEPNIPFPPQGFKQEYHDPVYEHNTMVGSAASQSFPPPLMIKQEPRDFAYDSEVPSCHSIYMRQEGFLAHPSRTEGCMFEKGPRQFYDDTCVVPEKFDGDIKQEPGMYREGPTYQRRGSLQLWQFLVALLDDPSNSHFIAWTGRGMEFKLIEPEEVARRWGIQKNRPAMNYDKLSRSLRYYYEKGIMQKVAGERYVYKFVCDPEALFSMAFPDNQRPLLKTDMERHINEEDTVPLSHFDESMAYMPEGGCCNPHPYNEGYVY
Chain of ETV5 (P41161 whole entry): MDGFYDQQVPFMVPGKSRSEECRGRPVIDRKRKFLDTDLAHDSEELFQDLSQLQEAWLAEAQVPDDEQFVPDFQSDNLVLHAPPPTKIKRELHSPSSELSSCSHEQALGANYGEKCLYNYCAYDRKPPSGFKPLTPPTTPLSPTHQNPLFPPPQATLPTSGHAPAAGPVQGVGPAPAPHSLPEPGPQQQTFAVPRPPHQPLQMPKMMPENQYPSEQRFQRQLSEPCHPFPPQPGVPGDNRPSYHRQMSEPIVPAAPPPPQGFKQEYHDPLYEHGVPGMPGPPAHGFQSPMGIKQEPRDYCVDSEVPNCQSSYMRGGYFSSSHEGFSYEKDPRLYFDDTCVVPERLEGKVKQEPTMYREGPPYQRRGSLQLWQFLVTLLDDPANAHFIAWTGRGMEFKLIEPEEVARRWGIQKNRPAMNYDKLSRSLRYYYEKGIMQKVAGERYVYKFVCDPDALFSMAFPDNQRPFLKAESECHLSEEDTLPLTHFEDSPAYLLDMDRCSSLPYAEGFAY
Chain of ELF4 (Q99607 whole entry): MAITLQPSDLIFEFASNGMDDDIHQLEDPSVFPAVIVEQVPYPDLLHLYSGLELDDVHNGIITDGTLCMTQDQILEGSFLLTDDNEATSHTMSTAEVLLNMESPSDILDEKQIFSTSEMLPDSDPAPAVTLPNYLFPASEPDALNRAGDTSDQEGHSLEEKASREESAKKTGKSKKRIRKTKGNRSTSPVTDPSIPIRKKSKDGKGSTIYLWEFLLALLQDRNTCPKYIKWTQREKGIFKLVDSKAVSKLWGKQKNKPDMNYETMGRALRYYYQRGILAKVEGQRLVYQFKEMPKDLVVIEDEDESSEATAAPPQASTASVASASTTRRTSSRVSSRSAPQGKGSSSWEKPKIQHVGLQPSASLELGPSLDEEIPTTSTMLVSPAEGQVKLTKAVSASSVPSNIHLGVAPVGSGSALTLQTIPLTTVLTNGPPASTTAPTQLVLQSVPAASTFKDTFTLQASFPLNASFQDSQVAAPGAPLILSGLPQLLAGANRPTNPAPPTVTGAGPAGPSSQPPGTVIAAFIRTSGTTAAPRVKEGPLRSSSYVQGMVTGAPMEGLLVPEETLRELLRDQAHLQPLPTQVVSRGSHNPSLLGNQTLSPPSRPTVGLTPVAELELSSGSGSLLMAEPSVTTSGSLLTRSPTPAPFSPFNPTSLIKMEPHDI
Chain of SPIB (Q01892 whole entry): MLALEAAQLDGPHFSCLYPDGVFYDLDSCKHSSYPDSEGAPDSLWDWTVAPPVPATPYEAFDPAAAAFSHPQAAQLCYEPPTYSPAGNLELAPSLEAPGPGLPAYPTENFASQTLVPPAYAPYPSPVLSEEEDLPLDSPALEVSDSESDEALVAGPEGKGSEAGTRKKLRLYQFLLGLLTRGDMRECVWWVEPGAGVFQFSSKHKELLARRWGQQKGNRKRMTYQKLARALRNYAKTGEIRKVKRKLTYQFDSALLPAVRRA
Chain of HSF1 (Q00613 whole entry): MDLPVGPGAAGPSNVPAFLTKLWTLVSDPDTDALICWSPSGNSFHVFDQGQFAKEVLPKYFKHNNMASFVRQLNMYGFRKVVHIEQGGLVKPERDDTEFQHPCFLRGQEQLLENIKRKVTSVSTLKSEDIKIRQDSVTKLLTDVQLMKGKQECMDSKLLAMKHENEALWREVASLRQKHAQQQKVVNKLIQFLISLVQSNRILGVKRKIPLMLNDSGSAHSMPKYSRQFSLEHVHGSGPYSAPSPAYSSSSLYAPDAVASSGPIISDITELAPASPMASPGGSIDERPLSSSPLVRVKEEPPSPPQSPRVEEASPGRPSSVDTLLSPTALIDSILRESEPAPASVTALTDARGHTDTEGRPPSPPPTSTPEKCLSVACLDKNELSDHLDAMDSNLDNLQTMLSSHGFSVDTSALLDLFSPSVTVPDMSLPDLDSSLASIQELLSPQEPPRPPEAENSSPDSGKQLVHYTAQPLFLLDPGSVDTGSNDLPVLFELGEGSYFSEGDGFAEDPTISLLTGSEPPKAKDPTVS

Turning to AAGATA, the binding signal in test [1] was 1.07 fold enrichment (6-mer frequency, TF over GST control); in test [2], 1.15 fold enrichment (6-mer frequency, TF over GST control); in [3], 1.14 fold enrichment (6-mer frequency, TF over GST control); in [4] it was 1.17 fold enrichment (6-mer frequency, TF over GST control); in test [5] it was 1.14 fold enrichment (6-mer frequency, TF over GST control); in test [6] it was 1.18 fold enrichment (6-mer frequency, TF over GST control). Further, the binding signal in test [7] is 1.08 fold enrichment (6-mer frequency, TF over GST control); in [8], 1.12 fold enrichment (6-mer frequency, TF over GST control); in [9] it was 1.23 fold enrichment (6-mer frequency, TF over GST control); in test [10], 1.08 fold enrichment (6-mer frequency, TF over GST control); in test [11], 1.14 fold enrichment (6-mer frequency, TF over GST control); in test [12], 1.33 fold enrichment (6-mer frequency, TF over GST control). Also, the binding signal in [13] is 1.06 fold enrichment (6-mer frequency, TF over GST control); in [14], 1.16 fold enrichment (6-mer frequency, TF over GST control); in [15], 1.12 fold enrichment (6-mer frequency, TF over GST control); in test [16], 1.16 fold enrichment (6-mer frequency, TF over GST control); in test [17], 1.03 fold enrichment (6-mer frequency, TF over GST control); in [18], 1.53 fold enrichment (6-mer frequency, TF over GST control). For the same sequence, the binding signal in test [19] is 1.2 fold enrichment (6-mer frequency, TF over GST control).
